Measured values reported in PubChem BioAssay AID1159580 (chemical genetic matrix, 2015).
Out of some 5,500 compounds screened, about 2,000 (36%) were called active. About 18% were inconclusive and are not listed. Cut-off read from the data, not from the text of the source: active = normalized growth mostly below about 0.91 (no sharp cut-off); inconclusive = no clear call, values can overlap the other calls; inactive = mostly above about 0.92. The list shows a part of the results.

Assay: chemical genetic growth profiling, strain panel (AID 1159580);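 note: tested at 20 µM; growth read once vehicle control cultures reached saturation at 30 °C; 1 = growth at the plate median or of vehicle wells; lower values mean less growth of the strain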
Conditions: growth OD

Measured: normalized growth

COc1c(Cl)ccc(Cl)c1C(=O)O
inactive: S. cerevisiae deletion strains, locus YJR043C, strain POL32, active compounds read low 1.01 | S. cerevisiae deletion strains, locus YJR075W, strain HOC1, active compounds read low 0.971 | S. cerevisiae deletion strains, locus YKL009W, strain mrt4, active compounds read low 1.02 | S. cerevisiae deletion strains, locus YKL068W, active compounds read low 1.01 | S. cerevisiae deletion strains, locus YKL085W, strain MDH1 (second series), active compounds read low 1.01 | S. cerevisiae deletion strains, locus YKL085W, strain MDH1, active compounds read low 1.01 | S. cerevisiae deletion strains, locus YKL160W, strain elf1, active compounds read low 0.988 | S. cerevisiae deletion strains, locus YKL190W, strain CNB1, active compounds read low 1.01 | S. cerevisiae deletion strains, locus YKR001C, strain vps1, active compounds read low 1.02 | S. cerevisiae deletion strains, locus YKR026C, strain gcn3, active compounds read low 0.984 | S. cerevisiae deletion strains, locus YKR091W, strain srl3, active compounds read low 0.985 | S. cerevisiae deletion strains, locus YLL001W, strain dnm1, active compounds read low 0.995 | S. cerevisiae deletion strains, locus YLL026W, active compounds read low 0.979 | S. cerevisiae deletion strains, locus YLL041C, strain sdh2, active compounds read low 0.994 | S. cerevisiae deletion strains, locus YLR027C, strain aat2, active compounds read low 0.982 | S. cerevisiae deletion strains, locus YLR039C, strain RIC1, active compounds read low 1.06 | S. cerevisiae deletion strains, locus YLR058C, strain SHM2, active compounds read low 1.02 | S. cerevisiae deletion strains, locus YLR102C, strain apc9, active compounds read low 1.01 | S. cerevisiae deletion strains, locus YLR221C, strain rsa3, active compounds read low 0.983 | S. cerevisiae deletion strains, locus YLR258W, strain gsy2, active compounds read low 0.986 | S. cerevisiae deletion strains, locus YLR262C, strain YPT6 (second series), active compounds read low 0.997 | S. cerevisiae deletion strains, locus YLR262C, strain YPT6, active compounds read low 1.07 | S. cerevisiae deletion strains, locus YLR268W, strain sec22, active compounds read low 1.03 | S. cerevisiae deletion strains, locus YLR320W, strain mms22, active compounds read low 0.974 | S. cerevisiae deletion strains, locus YLR330W, strain CHS5, active compounds read low 1.01 | S. cerevisiae deletion strains, locus YLR342W, strain FKS1 (second series), active compounds read low 1.05 | S. cerevisiae deletion strains, locus YLR342W, strain FKS1, active compounds read low 0.979 | S. cerevisiae deletion strains, locus YLR357W, strain rsc2, active compounds read low 0.992 | S. cerevisiae deletion strains, locus YLR370C, strain arc18, active compounds read low 0.986 | S. cerevisiae deletion strains, locus YLR371W, strain rom2, active compounds read low 1.01 | S. cerevisiae deletion strains, locus YLR384C, strain iki3, active compounds read low 0.985 | S. cerevisiae deletion strains, locus YLR418C, strain cdc73, active compounds read low 1.02 | S. cerevisiae deletion strains, locus YML016C, strain PPZ1, active compounds read low 1.01 | S. cerevisiae deletion strains, locus YML032C, strain rad52, active compounds read low 1.02 | S. cerevisiae deletion strains, locus YML120C, strain ndi1, active compounds read low 0.97 | S. cerevisiae deletion strains, locus YML124C, strain tub3, active compounds read low 1.01 | S. cerevisiae deletion strains, locus YMR058W, strain fet3, active compounds read low 0.979 | S. cerevisiae deletion strains, locus YMR078C, strain ctf18, active compounds read low 1.02 | S. cerevisiae deletion strains, locus YMR125W, strain sto1, active compounds read low 0.951 | S. cerevisiae deletion strains, locus YMR129W, active compounds read low 0.987 | S. cerevisiae deletion strains, locus YMR205C, strain PFK2, active compounds read low 0.975 | S. cerevisiae deletion strains, locus YMR223W, strain ubp8, active compounds read low 1.01 | S. cerevisiae deletion strains, locus YMR231W, strain pep5, active compounds read low 0.984 | S. cerevisiae deletion strains, locus YMR263W, strain SAP30, active compounds read low 1.01 | S. cerevisiae deletion strains, locus YMR307W, strain GAS1, active compounds read low 1.06 | S. cerevisiae deletion strains, locus YNL067W, strain RPL9B, active compounds read low 1.01 | S. cerevisiae deletion strains, locus YNL071W, strain lat1, active compounds read low 0.992 | S. cerevisiae deletion strains, locus YNL128W, strain TEP1, active compounds read low 1 | S. cerevisiae deletion strains, locus YNL153C, strain GIM3, active compounds read low 1.01 | S. cerevisiae deletion strains, locus YNL209W, strain ssb2, active compounds read low 0.988 | S. cerevisiae deletion strains, locus YNL233W, strain BNI4, active compounds read low 1.01 | S. cerevisiae deletion strains, locus YNL248C, strain rpa49, active compounds read low 0.982 | S. cerevisiae deletion strains, locus YNL250W, strain rad50, active compounds read low 1 | S. cerevisiae deletion strains, locus YNL271C, strain bni1, active compounds read low 1.01 | S. cerevisiae deletion strains, locus YNL298W, strain CLA4, active compounds read low 1.02 | S. cerevisiae deletion strains, locus YNL307C, strain MCK1, active compounds read low 1.03 | S. cerevisiae deletion strains, locus YNL322C, strain KRE1 (second series), active compounds read low 0.983 | S. cerevisiae deletion strains, locus YNL322C, strain KRE1, active compounds read low 1.01 | S. cerevisiae deletion strains, locus YNR049C, strain mso1, active compounds read low 0.977 | S. cerevisiae deletion strains, locus YNR052C, strain pop2, active compounds read low 1.01 | S. cerevisiae deletion strains, locus YOL006C, strain TOP1, active compounds read low 1.05 | S. cerevisiae deletion strains, locus YOL012C, strain htz1 0.945 | S. cerevisiae deletion strains, locus YOL147C, strain pex11, active compounds read low 1.01 | S. cerevisiae deletion strains, locus YOR001W, strain rrp6, active compounds read low 0.991 | S. cerevisiae deletion strains, locus YOR061W, strain CKA2, active compounds read low 1.01 | S. cerevisiae deletion strains, locus YOR069W, strain VPS5, active compounds read low 1 | S. cerevisiae deletion strains, locus YOR070C, strain gyp1, active compounds read low 0.988 | S. cerevisiae deletion strains, locus YOR080W, strain dia2, active compounds read low 0.969 | S. cerevisiae deletion strains, locus YOR083W, strain WHI5, active compounds read low 0.988 | S. cerevisiae deletion strains, locus YOR106W, strain vam3, active compounds read low 0.995 | S. cerevisiae deletion strains, locus YOR136W, strain idh2, active compounds read low 1.01 | S. cerevisiae deletion strains, locus YOR144C, strain elg1, active compounds read low 1.01 | S. cerevisiae deletion strains, locus YOR184W, strain ser1, active compounds read low 1.02 | S. cerevisiae deletion strains, locus YOR265W, strain rbl2, active compounds read low 0.976 | S. cerevisiae deletion strains, locus YOR270C, strain vph1, active compounds read low 0.993 | S. cerevisiae deletion strains, locus YOR290C, strain snf2, active compounds read low 0.997 | S. cerevisiae deletion strains, locus YOR316C, strain cot1, active compounds read low 1.01 | S. cerevisiae deletion strains, locus YPL051W, strain arl3, active compounds read low 0.995 | S. cerevisiae deletion strains, locus YPL055C, strain LGE1, active compounds read low 1.02 | S. cerevisiae deletion strains, locus YPL078C, strain atp4, active compounds read low 0.982 | S. cerevisiae deletion strains, locus YPL106C, strain sse1, active compounds read low 0.979 | S. cerevisiae deletion strains, locus YPL240C, strain hsp82, active compounds read low 0.997 | S. cerevisiae deletion strains, locus YPL241C, strain CIN2, active compounds read low 1.01 | S. cerevisiae deletion strains, locus YPR119W, strain clb2, active compounds read low 1.01 | S. cerevisiae deletion strains, locus YPR141C, strain kar3, active compounds read low 1.02 | S. cerevisiae deletion strains, locus YPR163C, strain tif3, active compounds read low 1.01 | S. cerevisiae deletion strains, locus YPR167C, strain met16, active compounds read low 1.01 | S. cerevisiae deletion strains, strain wtn01, active compounds read low 1.01 | S. cerevisiae strains, strain wild type, active compounds read low 1.01
